Screening results (PubChem BioAssay)
uPA surface inh – inhibitors of cell surface uPA generation | 0.31% of 330,000 active | Potency, µM (highest dose often 38.3 µM), usual class: inhibitors | cell surface uPA generation assay, qHTS; active = well fitted inhibition curve with a large enough effect; inconclusive = small, poorly fitted or top-dose-only effect; inactive = no such curve, though single readings can be large or run the other way; tested in mouse RAW 264.7 cells; note: nearly all actives have a fitted effect of over 55% in size
Giardia kill – kills Giardia lamblia; 0.15% of 340,000 active; activity change, % at 7.66 µM, hits read low; Giardia lamblia trophozoite viability; in the data active = activity change below about -80%; inconclusive = between about -30% and that limit;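 note: parasites exposed to compound for two days anaerobically before the ATP read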
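Anaerobic 48 hrs incubation at 37 deg C of 100 trophozoites/well with test compounds; ATPLite 1-Step luminescence, 15-30 min RT, reports cellular ATP as viability.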
SW480 rerep – DNA re-replication induction in SW480 cells; 1.8% of 340,000 active; Potency, µM (titrated, usually from 46.1 µM), most hits filed as activators; SW480 DNA re-replication, Hoechst DNA content imaging, 48 h; note: nearly all actives have a fitted effect of over 55% in size
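Per well, 250 cells were exposed to pinned compound for 48 hr. Nuclear DNA was visualised with Hoechst (40 min, 37 C) and total object intensity recorded by fluorescence scanning.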
MCF10A rerep – inducers of DNA re-replication in MCF 10A breast cells; MCF 10A DNA re-replication, Hoechst nuclear intensity, 48 h; Potency, µM (titrated, usually from 46.1 µM), actives largely listed as activators; 2.9% of 350,000 active; note: nearly all actives have a fitted effect of over 50% in size
Numbers stand for hits; i = inactive; ? = inconclusive; nt = no result given; [ ] = remark or other dose. Rows were chosen to be rich in hits. Some 4.3% of all compounds tested hit in one or more screens of this group. Unless noted, calls come from the whole dose curve; as a rule, active = well fitted activation curve with a large enough effect; inconclusive = small, poorly fitted or top-dose-only effect; inactive = no such curve, though single readings can be large or run the other way.

SMILES	uPA surface inh	Giardia kill	SW480 rerep	MCF10A rerep
COc1ccccc1-c1nc2cc3ccccc3cc2nc1-c1ccccc1OC	i	i	9.2µM	?
O=C(CN1C2CCCC1CC(NC(=O)C1CCCCC1)C2)Nc1ccccc1C(F)(F)F (centres undefined)	i	i	i	i
CN1CCC(N(C)C(=O)c2cc(-c3ccc(F)cc3)nc3ccccc23)CC1	i	i	i	?
O=C(Cc1ccccc1)Nc1cccc(N2C(=O)C=CC2=O)c1	i	i	9.2µM	12µM
O=C(c1cccc([N+](=O)[O-])c1)N1CCN(c2ccccn2)CC1	i	i	16µM	i
CN(CCC#N)C(=O)COC(=O)c1c2c(nc3ccccc13)/C(=C/c1ccco1)CC2	i	i	12µM	?
O=[N+]([O-])c1ccc(NN=Cc2cc(Br)ccc2O)nc1	i	i	0.73µM	i
CCOc1cc(CNCCO)cc(Br)c1OCc1ccccc1	i	i	?	i
CC(C)N1CCC(=NNc2ccc(S(=O)(=O)N3CCOCC3)cc2[N+](=O)[O-])CC1	i	i	i	i
CCN1CCN(c2ccc(S(=O)(=O)N3CCCCC3)cc2NC(=O)c2ccc(C)o2)CC1	i	i	i	i
CCC1=NN(C(=O)Cc2ccccc2)C(O)(c2ccncc2)C1 (centres undefined)	i	i	i	i
NC1=C(Br)C(=O)c2ncccc2C1=O	i	i	8.2µM	0.52µM
COC(=O)c1ccccc1S(=O)(=O)NNC(=O)C12CC3CC(CC(C3)C1)C2	i	i	i	i
CCOc1ccc(S(=O)(=O)N(CC(=O)N/N=C/c2ccc(-c3ccc([N+](=O)[O-])cc3)o2)c2ccccc2)cc1	i	i	21µM	0.82µM
CCOCCCNC(=O)/C(C#N)=C/c1ccc([N+](=O)[O-])o1	i	i	?	5.2µM
Cc1ccc(SCc2nc(-c3ccncc3)no2)cc1	i	i	?	16µM
CC(C)Oc1ccc(C2CC(=O)N(c3cccc(Br)c3)C2=O)cc1 (centres undefined)	i	i	i	i
O=c1[nH]c(=O)n(-c2ccccc2)c2c1C(C(F)(F)F)(C(F)(F)F)N=C(CCC1CCCCC1)N2	i	i	?	16µM
Brc1ccc(-c2csc(-c3c[nH]c4ccccc34)n2)cc1	i	i	i	?
CCc1ccccc1NNC(=O)c1snnc1C	i	i	11.6µM	?
CC(C)CC(=O)Nc1ccc(-c2cn3ccsc3n2)cc1	i	i	i	i
O=C(NNc1ccccc1F)c1sccc1Cl	nt	i	nt	nt
Cn1nnnc1Sc1ncnc2scc(-c3ccc(F)cc3)c12	i	i	10µM	?
O=C(NC1CCCCC1)C(c1cccnc1)N(C(=O)c1csnn1)c1ccccc1F (centres undefined)	i	i	i	?
CCOC(=O)C1CN(S(C)(=O)=O)c2cc(CC(=O)OC)ccc2O1 (centres undefined)	i	i	i	i
SMILES	uPA surface inh	Giardia kill	SW480 rerep	MCF10A rerep
O=C(O)C(c1ccccc1)C1CCCCC1O (centres undefined)	i	i	i	i
C=Cc1c(C)/c2[n-]/c1=C\c1[n-]c(c(CC)c1C)/C=c1\[n-]c3c(c1C)C(=O)C(C(=O)[O-])C=3c1[n-]c(c(C)c1CCC(=O)[O-])\C=2.[Cu].[Na+].[Na+] (centres undefined)	nt	nt	i	i
CCc1ccc(NC(=O)CSc2nc3ccccc3nc2N2CCCCC2)cc1	i	i	i	10µM
O=[N+]([O-])c1ccc(N/N=C\c2cccnc2)nc1	i	i	i	i
Cc1ccc(/C=C/C(=O)c2ccccc(=O)c2O)cc1C	i	i	?	21µM
CC(=O)C1=NN(c2ccccc2)C(c2ccc3c(c2)OCO3)N1c1ccccc1 (centres undefined)	i	i	5.8µM	8.2µM
O=C(COC(=O)c1ccc(Cl)cc1[N+](=O)[O-])NNC(=O)c1cccs1	i	i	i	i
COC(=O)/C=c1/s/c(=C(/C#N)C(=O)N2CCOCC2)n(-c2ccccc2)c1=O	i	i	i[9.22 µM]	?
CC1(C)C(=O)Nc2ccccc2N1C(=O)CSc1ncccn1	i	i	i	i
COc1ccccc1NS(=O)(=O)c1ccc(C(=O)NCCCN2CCOCC2)cc1	i	i	8.2µM	i
CC1CCC(C(C)C)C(=O)C1 (centres undefined)	nt	nt	i	i
Cc1nn(-c2ccccc2)c(N2CCCC2)c1/C=N/NC(=O)c1cc(-c2cccnc2)nc2ccccc12	i	i	?	13µM
C#CCNC(=O)C1=C[C@H](c2ccc(C(F)(F)F)cc2)C[C@H](OCc2ccc(CO)cc2)O1	i	i	?	4.1µM
Cc1ccc(-c2nc(-c3cc4cc(Cl)ccc4oc3=O)sc2C)cc1	nt	i	nt	nt
O=C(O)COc1ccccc1/C=N/NC(=O)c1cc(-c2ccc(F)cc2)nc2ccccc12	i	i	i	i
Cc1ccc(C)c(Nc2nc(NCc3ccco3)nc3nccnc23)c1	nt	i	nt	nt
CCCSc1ccc([C@H]2N[C@@](CC(C)C)(C(=O)OC)[C@H]3C(=O)N(CC)C(=O)[C@@H]23)cc1	i	i	i	i
Cc1cccc(NC(=O)c2onc3c2CCCC3)n1	4µM	?	i	i
CN(Cc1ccccc1)c1nc(N)nc(Cl)c1C=O	i	i	4.61µM	i
CCC(=O)Oc1ccc2ccccc2c1CNC(=O)c1ccccc1	i	i	i	?
CC(C)(C)S(=O)N1Cc2cc(=O)n(Cc3ccccc3)c(CCO)c2[C@@H]1CCO (some centres undefined)	i	i	i[9.22 µM]	i
O=C(CCCl)Nc1nc2c(s1)CCc1ccccc1-2	i	i	?	18µM
Cc1ccccc1OCC(=O)NNC(=S)NC(=O)c1ccccc1[N+](=O)[O-]	i	i	i	i
COc1ccc(-c2cccc(-c3nc4ccc(Cl)cn4c3NC3CCCCC3)c2)cc1	i	i	?	15µM
Cc1ncc([N+](=O)[O-])n1CCOC(=O)Nc1ccc(Cl)c(Cl)c1	i	-90	i	i
SMILES	uPA surface inh	Giardia kill	SW480 rerep	MCF10A rerep
CC(C)c1ccc(NC(=O)c2ccc(NS(C)(=O)=O)cc2)cc1	i	i	i	9.2µM
O=c1[nH]c(SCc2cccc(Cl)c2)nc2[nH]ncc12	i	i	i	i
COc1ccc(NCC(=O)n2c(C)c(C)c3ccccc32)cc1	i	i	?	18.4µM
O=C(CN1CCN(C(=O)c2cncn2-c2ccccc2)CC1)Nc1ccccc1Cl	i	i	i	i
CC(C)(C)NC(=O)C(c1ccncc1)N(Cc1cccs1)C(=O)Cn1nnc(-c2ccc(F)cc2)n1 (centres undefined)	i	i	i	10µM
COc1ccc(-c2cc(C(=O)N/N=C/c3ccc(OC)c(COCC(F)(F)C(F)F)c3)c3ccccc3n2)c(OC)c1	i	i	i	23µM
O=C(O)c1cc(-c2ccc(N3CCOCC3)cc2)nn1-c1ccc(F)cc1F	i	i	i	i
CCOc1ccc(NC(=O)c2cccnc2Cl)c([N+](=O)[O-])c1	i	i	23µM	i
Cc1cccc(N2CCN(C(=O)c3ccc(N4CCCC4=O)cc3)CC2C)c1 (centres undefined)	i	i	i	i
COc1ccc(-c2cc(C(F)(F)F)n3ncc(C(=O)N(C)Cc4ccccc4)c3n2)cc1	i	i	23µM	?
